# Laboratory results taken from PubChem BioAssay AID1508611 (The Scripps Research Institute Molecular Screening Center, 2020).
# Screen size: about 6,700 compounds; about 20 (0.3%) were called active. This is one part of a sample in which actives are shown more often than they occur. Unmarked numbers belong to inactive results.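 How the source made its calls: active means mean percent activation in the counterscreen above 29.09%; inactive means the rest.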
# Target: Glucose-dependent insulinotropic receptor (Homo sapiens) (UniProt Q8TDV5)
# Assay: off-target GPR119 activation – cell-based, PathHunter beta-arrestin, luminescence, triplicate, counter-screen for GPR151 activator project (AID 1508611);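 further: counterscreen on off-target GPR119 to flag nonselective hits from the GPR151 activator screen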
# Conditions: GPR119 PathHunter beta-arrestin cells, 90 min, at 11.2 µM, stronger effect = higher value, 0 = compound-well median, 100 = enzyme-acceptor control
# Chain of Glucose-dependent insulinotropic receptor (Homo sapiens) (Q8TDV5 whole entry, looked up): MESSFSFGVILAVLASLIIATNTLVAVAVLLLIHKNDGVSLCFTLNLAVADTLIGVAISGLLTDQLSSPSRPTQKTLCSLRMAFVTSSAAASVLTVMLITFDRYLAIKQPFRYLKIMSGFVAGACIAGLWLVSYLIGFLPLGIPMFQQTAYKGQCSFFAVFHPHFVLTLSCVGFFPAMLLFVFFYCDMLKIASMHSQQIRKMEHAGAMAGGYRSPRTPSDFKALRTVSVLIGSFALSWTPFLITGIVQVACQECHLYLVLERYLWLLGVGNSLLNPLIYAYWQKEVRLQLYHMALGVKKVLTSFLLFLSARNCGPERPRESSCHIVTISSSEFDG
row,Structure (SMILES),activation
1,Cc1ccccc1CC1(CO)CCCN(Cc2ccncc2)C1 (stereo unspecified),-3.82%
2,CC(C)n1c(Nc2ccc3ncccc3c2)nc2c(NC3CC3)ncnc21,3.65%
3,CCCN1C(=O)c2ccc(C(=O)Nc3ccc(C(C)=O)cc3)cc2C1=O,0.52%
4,CC(C)C(=O)NC(C)c1nnc2n1CCN(Cc1ccc3cccnc3c1)CC2 (stereo unspecified),6.65%
5,O=C(CCn1cnc2c(cnn2-c2ccc(F)cc2)c1=O)NCCC1=CCCCC1,1.14%
6,COc1cc2nc(-c3cccc(C(C)=O)c3)nc(Nc3ccc(N4CCOCC4)cc3)c2cc1OC,1.25%
7,CC(=O)Nc1nnc(CCOCC(C)OCCc2nnc(NC(C)=O)s2)s1 (stereo unspecified),12.3%
8,COc1cc(Nc2ccnc(Nc3ccc(N4CCOCC4)cc3)n2)cc(OC)c1OC,31.6% (active)
9,CC1(C(=O)Nc2cccc(C(F)(F)F)c2)CC2c3ccccc3C1c1ccccc12 (stereo unspecified),0.35%
10,O=C(N/N=C/c1cccc(Cl)c1Cl)c1cccs1,-19.1%
11,C=CCN(c1ccc(C(=O)Nc2ccc(OCc3ccccc3)cc2)cc1)S(C)(=O)=O,-10.1%
12,Cc1cc(Nc2ccc(F)cc2)n2cnnc2n1,-9.37%
13,O=C(CN1C(=O)S/C(=C\c2ccc(Cl)s2)C1=O)Nc1ccccc1F,-11%
14,CC(C)n1c(=O)[nH]c2c(C(N)=O)nc(-c3ccc(-c4ccccc4)cc3)nc21,8.53%
15,CN(C)c1cccc(Nc2cc(C(=O)Nc3ccc(N4CCOCC4)cc3)ccn2)c1,-10.4%
16,CC1CCN(C(=O)C(NS(=O)(=O)c2ccc3c(c2)oc(=O)n3C)C(C)C)CC1 (stereo unspecified),6.52%
17,Cc1cc(N2CCOCC2)ccc1C=C1C(=O)c2ccccc2C1=O,1.45%
18,CSc1nc(N)nc2nc[nH]c12,-1.61%
19,COc1ccc([N+](=O)[O-])cc1NC(=O)C1CC(Cl)=CCC1C(=O)O (stereo unspecified),-0.8%

row,Structure (SMILES),activation
1,C=CCn1c(=O)c2ccc(C(=O)NCc3ccc4c(c3)OCO4)cc2n(CC(N)=O)c1=O,5.23%
2,CS(=O)(=O)N(CC(=O)Nc1ccc(F)cc1F)c1ccc(F)cc1,-2.79%
3,Cc1ccc(NC(=O)CSc2nnc(-c3ccc(N)cc3)n2C)cc1Cl,5.44%
4,COc1ccc(Br)cc1C(=O)NCC1COc2ccccc2O1 (stereo unspecified),-9.64%
5,Cc1nnc(SCC(=O)NCc2ccccc2)s1,-8.49%
6,CCN(CC)S(=O)(=O)c1ccc(C)c(NS(=O)(=O)c2cccc(C#N)c2)c1,-6.36%
7,C=CCSC1=C(C#N)C(c2ccc(Cl)cc2Cl)CC(=O)N1 (stereo unspecified),-2.2%
8,Cc1cccc(NC(=O)CSc2nc3[nH]ncc3c(=O)[nH]2)c1,0.57%
9,CC1(c2ccccc2NC(=O)c2ccc([N+](=O)[O-])cc2)CC1,0.99%
10,Cc1ccc(N2C(=O)CC(N3CCN(Cc4ccc(Cl)cc4)CC3)C2=O)cc1Cl (stereo unspecified),6.82%
11,CC(C)(C)NC(=O)Cc1coc2ccc3ccccc3c12,-5.33%
12,CCOc1ccc(C(=O)Nc2nnc(CC)s2)cc1[N+](=O)[O-],-8.62%
13,COc1cc(OC)cc(C(=O)Nc2ccc3c4c(cccc24)CC3)c1,9.11%
14,O=C1CCC(CCNCCOc2ccccc2)N1CCc1ccccc1 (stereo unspecified),12.1%
15,Cn1c(=O)c2c(nc(SCC(=O)O)n2Cc2ccc(F)cc2)n(C)c1=O,-2.28%
16,Cc1nc(-c2cccc(NC(=O)C3CC(=O)c4ccccc43)c2)cs1 (stereo unspecified),4.74%
17,O=C(Cn1c(=S)nc2ccccn21)N1CCc2ccccc2C1,4.38%
18,O=[N+]([O-])c1ccc2ncnc(Nc3cccc(C(F)(F)F)c3)c2c1,9%
19,c1ccc(-c2nc(-c3cccs3)[nH]c2-c2cccs2)cc1,-1.67%

row,Structure (SMILES),activation
1,C=C(C)CSc1nc2sc3c(c2c(=O)n1-c1ccc(OC)cc1)CC(C)(C)OC3,13.8%
2,COCCNC(=O)c1cc2c(=O)n3ccccc3nc2n(CCc2ccccc2)c1=N,3.06%
3,CCOc1cc(C2C3=C(CCCC3=O)NC3=C2C(=O)CCC3)cc(Br)c1OCC,8.25%
4,COc1ccc(C=C(C#N)C#N)c(CSc2ccccn2)c1,14.8%
5,CCC(=O)Nc1cc(C(=O)O)ccc1C,0.03%
6,CC(=O)Oc1cccc(N2C(=O)C3C4c5ccccc5C(C)(c5ccccc54)C3C2=O)c1 (stereo unspecified),-7.48%
7,O=c1[nH]c(=S)[nH]c(O)c1C=Nc1ccc(F)c(Cl)c1,5.32%
8,COc1ccc(-c2nnc(SCCC#N)o2)cc1,-4.81%
9,Cc1ccc(NCC(=O)N/N=C\c2ccc(I)o2)cc1,-0.01%
10,O=C(NCCOc1ccccc1)c1cnc(N2CCN(c3ccccn3)CC2)s1,1.31%
11,Cc1cnc(Nc2ccc(N3CCOCC3)cc2)nc1NCc1cccc(C(F)(F)F)c1,15.3%
12,COc1ccc(Nc2nc(-c3ccc(F)cc3)cs2)c(OC)c1,5.77%
13,COc1ccccc1NC(=O)NCc1nc(-c2ccc(OC)c(OC)c2)no1,-3.49%
14,COc1cc([N+](=O)[O-])ccc1NC(=S)NCc1cc(C)n(C)n1,-4.23%
15,NC(=O)C1CCN(C(=O)c2ccc(-c3ccccc3)cc2)CC1,-13.1%
16,CCOC(=O)c1sc(NC(=O)CSc2ncccn2)c(C#N)c1C,2.97%
17,CC(=O)Cn1c(=O)c2c(nc3n2CCCN3c2ccc(Br)cc2)n(C)c1=O,8.64%
18,COc1cccc(/C=C(\C#N)c2nc3ccc(C)cc3[nH]2)c1OC,17.6%
